Drawing on PubChem BioAssay (NCI), this text covers growth for seven molecules.

About 83,000 compounds went through this panel and 20% of them were active in at least one assay; those are over-represented in the sample as a whole.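 Assay: single dose, 48 h. Readout: percent growth (0 = no net growth; negative = cell death). Active: <10.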 Unmarked numbers belong to inactive results. Calls of active or inactive are those of the source.

Test in all cases: NCI-60 one-dose screen, 48 h (100 = growth as untreated, 0 = no growth, -100 = all killed)
Conditions in all cases: 10 µM unless noted

Test [1] concerns NCI-H23 lung.
The test system of test [2] is NCI-H226 lung.
The test system of test [3] is NCI-H322M lung.
The subject of test [4] is HOP-62 NSCLC.
In test [5] the test system is NCI-H460 lung.
Test [6] deals with HOP-92 NSCLC.
The subject of test [7] is NCI-H522 lung.
Test [8] concerns A549/ATCC NSCLC.
Test [9] has as its system 786-0 renal.
Test [10] deals with COLO 205 colon.
The subject of test [11] is DU-145 prostate.
For test [12], the system named is K-562 leukemia.
For test [13], the system named is MALME-3M melanoma.
Test [14] concerns MDA-MB-231 breast.
In test [15] the test system is RXF 393 renal.
In test [16] the test system is SF-268 CNS.
Test [17] deals with SF-295 CNS.
The subject of test [18] is SF-539 CNS.
Test [19] deals with UACC-257 melanoma.
The subject of test [20] is M14 melanoma.

For `CCCCSc1ccc2nc(-c3ccc(OCCCN=C(N)N)cc3)cn2c1`, the growth in [1] was 63.7%; in [2], 72.3%; in test [3], 90.7%; in test [4], 86.4%; in test [5], 43.7%; in test [6], 43.1%. The growth in test [7] was 53.8%; in test [8], 83.8%; in [9], 39.4%; in test [10], 51.1%; in test [11] it was 73.4%; in [12] it was 32.9%. Besides, the growth in test [13] was 23.2%; in [14], 51.2%; in test [15], 45.6%; in [16], 50.9%; in [17], 52.7%; in test [18], 9.52% (active). The growth in [19] is 85.7%; in [20], 72.5%.

With `CC(C)(C)c1cc(C(C)(C)c2ccccc2)cc(Cc2cc(C(C)(C)c3ccccc3)cc(C(C)(C)C)c2O)c1O`, the growth was 108% in test [1]; 90.9% in test [2]; 97.1% in test [3]; 108% in test [4]; 105% in test [5]; 55.1% in test [6]. Moreover, the growth in test [7] was 79.2%; in test [8], 101%; in test [9] it was 103%; in test [10] it was 123%; in test [11], 123%; in test [12] it was 48%. Moreover, the growth was 97.4% in test [13]; 105% in [14]; 95.5% in [15]; 98.4% in test [16]; 116% in test [17]; 101% in test [18]. Moreover, the growth is 105% in test [19] and 116% in test [20].

Turning to `C=C1C(=O)O[C@H]2[C@H]1CC/C(CNS(=O)(=O)c1ccc3ccccc3c1)=C\CC[C@@]1(C)O[C@@H]21`, the growth in [1] was -3.15% (active); in test [2] it was -25.4% (active); in test [3], 92.1%; in test [4], 78.4%; in test [5], 91.7%; in [6], -29.6% (active). In addition, the growth is -78.6% (active) in [7]; 69% in [8]; -67% (active) in test [9]; -84.5% (active) in [10]; -85% (active) in test [11]; -19.3% (active) in test [12]. The growth is -22.6% (active) in [13]; 2.57% (active) in test [14]; -80.8% (active) in test [15]; 51.4% in [16]; 71.2% in test [17]; 9.99% (active) in test [18]. For the same molecule, the growth in test [19] is -54.4% (active); in test [20] it was -32.6% (active).

Take `Nc1nc2ccccc2c2c(=O)c3ccc(Cl)cc3sc12`: the growth in [1] is 92%; in test [2], 98.9%; in [3], 103%; in test [4] it was 99.1%; in test [5] it was 72.7%; in [6], 84.1%. Moreover, the growth in test [7] was 94.3%; in [8] it was 94.7%; in test [9], 99.1%; in test [10] it was 98.4%; in test [11], 97.5%; in test [12], 90.7%. The growth in test [13] was 107%; in test [14] it was 91%; in test [15] it was 111%; in [16], 95.2%; in test [17], 101%; in test [18], 106%. Moreover, the growth in test [19] is 105%; in test [20] it was 94.5%.

`Fc1ccc(NC(c2ccc(F)cc2)C2CCN(CCCCc3ccccc3)CC2)cc1` (stereo not given): the growth in test [1] is 43.7%; in test [2], 74.4%; in test [3], 60.9%; in test [4] it was 71.4%; in [5], 1.45% (active); in [6] it was 29.1%. Also, the growth in test [7] is 53.6%; in test [8] it was 52.3%; in [9], 35.8%; in test [10] it was -56.5% (active); in test [11] it was 19.3%; in test [12] it was -29.1% (active). Further, the growth was 32.6% in test [13]; 6.83% (active) in [14]; 10.9% in [15]; 44.2% in test [16]; 34.6% in test [17]; 40.5% in test [18]. Besides, the results for the growth in test [19] and in test [20] were 60.7% and 24.7%, respectively.

Turning to `CN(C)CCCn1c2c(c3ccc(N4CCNCC4)cc3c1=O)C(=O)c1ccccc1-2`, the growth was -59.5% (active) in test [1]; 14.2% in test [2]; 13% in test [3]; -34.7% (active) in [4]; -47.9% (active) in test [5]; 18.4% in test [6]. Also, the growth in test [7] was 5.51% (active); in test [8] it was -61.7% (active); in [9], -95.3% (active); in test [10] it was 4.57% (active); in test [11], -30.1% (active); in test [12], -28.5% (active). Further, the growth in test [13] was 21%; in [14], -49.7% (active); in test [15] it was -78.8% (active); in test [16], -24.8% (active); in test [17], -5.76% (active); in test [18], 52.7%. The growth in test [19] was 37.3%; in test [20] it was 19.4%.

Turning to `O=C(c1ccc(Nc2nccc(NCCCNc3ccnc4cc(Cl)ccc34)n2)cc1)N1CCCCC1`, the growth in test [1] was 32.4%; in [2], 84.9%; in [3] it was 57.6%; in [4] it was 57.5%; in test [5] it was 11.3%; in [6], 64.3%. Further, the growth is 38.2% in test [7]; 19.1% in [8]; 32.9% in test [9]; 27.2% in [10]; 39.1% in [11]; 18.8% in test [12]. Moreover, the growth was 17.2% in test [13]; 36.2% in test [14]; 61% in test [15]; 36.5% in test [16]; 37.2% in [17]; 35.5% in test [18]. Besides, the values for the growth in test [19] and in test [20] were 36.7% and 35%, respectively.
